Laboratory results: paper PMC7862700, “An all-to-all approach to the identification of sequence-specific readers for epigenetic DNA modifications on cytosine”

Experiments:
Test in all cases: DAPPL (digital affinity profiling via proximity ligation, sequencing); 10 mM Tris-HCl pH 7.5, 50 mM NaCl, 1 mM DTT, 4% glycerol, room temperature, 30 min; GST-TFs on glutathione beads, 16-mer random dsDNA library, 0.1% formaldehyde crosslink after washing; high values mean tight binding
[1] = molecular target: T1, FLI1 (Homo sapiens, UniProt Q01543 1-452); details: protein: recombinant; tags: N-terminal GST; dsDNA, one strand shown
T1 sequence: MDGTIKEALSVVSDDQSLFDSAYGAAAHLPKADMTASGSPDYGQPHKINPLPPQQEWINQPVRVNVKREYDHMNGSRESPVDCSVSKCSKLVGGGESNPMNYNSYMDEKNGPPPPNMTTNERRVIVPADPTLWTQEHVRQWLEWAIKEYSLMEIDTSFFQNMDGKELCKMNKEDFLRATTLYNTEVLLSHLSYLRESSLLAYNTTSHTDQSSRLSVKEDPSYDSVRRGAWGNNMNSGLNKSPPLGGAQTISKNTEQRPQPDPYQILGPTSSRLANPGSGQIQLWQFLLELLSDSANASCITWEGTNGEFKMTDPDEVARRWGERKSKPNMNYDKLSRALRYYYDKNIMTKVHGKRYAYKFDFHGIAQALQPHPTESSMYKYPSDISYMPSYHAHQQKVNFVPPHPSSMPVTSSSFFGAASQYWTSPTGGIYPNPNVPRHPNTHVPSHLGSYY
Procedure, shortened: (§1)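 Each value of binding signal is a hexamer's read frequency for a factor divided by the same hexamer's frequency in the tag-only sample. Barcoded, bead-captured GST fusions of human transcription factors made in yeast were pooled with that sample and incubated with 200 nmole of a random double-stranded 16-mer DNA library in Tris/NaCl/DTT/glycerol buffer at room temperature for 30 min. Washing, 0.1% formaldehyde crosslinking, proximity ligation, PCR and Illumina NextSeq500 sequencing followed.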

[2] = molecular target: T2, ELK1 (Homo sapiens, UniProt P19419 1-428); details: protein: recombinant; tags: N-terminal GST; dsDNA, one strand shown
T2 sequence: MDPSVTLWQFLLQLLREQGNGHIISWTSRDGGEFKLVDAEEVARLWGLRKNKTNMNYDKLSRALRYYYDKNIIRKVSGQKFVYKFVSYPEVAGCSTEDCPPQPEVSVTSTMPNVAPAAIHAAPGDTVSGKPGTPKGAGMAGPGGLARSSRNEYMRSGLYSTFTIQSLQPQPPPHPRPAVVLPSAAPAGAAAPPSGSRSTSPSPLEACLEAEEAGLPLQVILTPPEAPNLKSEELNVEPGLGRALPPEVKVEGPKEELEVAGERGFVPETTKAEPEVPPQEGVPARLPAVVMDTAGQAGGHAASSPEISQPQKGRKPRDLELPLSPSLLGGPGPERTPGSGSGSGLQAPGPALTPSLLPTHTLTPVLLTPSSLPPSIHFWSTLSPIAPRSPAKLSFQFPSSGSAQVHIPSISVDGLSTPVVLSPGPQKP
Procedure, shortened: as §1

[3] = molecular target: T3, GABPA (Homo sapiens, UniProt Q06546 1-454); details: protein: recombinant; tags: N-terminal GST; dsDNA, one strand shown
T3 sequence: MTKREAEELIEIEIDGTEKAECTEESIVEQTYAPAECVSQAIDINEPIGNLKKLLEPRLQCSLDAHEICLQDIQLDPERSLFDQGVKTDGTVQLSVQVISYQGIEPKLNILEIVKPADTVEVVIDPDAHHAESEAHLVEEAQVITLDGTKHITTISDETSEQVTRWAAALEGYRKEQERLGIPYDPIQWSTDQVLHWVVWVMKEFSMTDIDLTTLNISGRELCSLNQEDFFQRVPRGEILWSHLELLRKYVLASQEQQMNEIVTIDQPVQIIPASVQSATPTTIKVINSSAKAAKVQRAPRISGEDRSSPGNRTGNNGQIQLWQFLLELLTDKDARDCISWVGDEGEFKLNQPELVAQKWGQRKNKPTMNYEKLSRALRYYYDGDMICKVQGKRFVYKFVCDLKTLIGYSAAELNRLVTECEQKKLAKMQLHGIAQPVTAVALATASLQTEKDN
Procedure, shortened: as §1

[4] = molecular target: T4, ERG (Homo sapiens, UniProt P11308 1-479); details: protein: recombinant; tags: N-terminal GST; dsDNA, one strand shown
T4 sequence: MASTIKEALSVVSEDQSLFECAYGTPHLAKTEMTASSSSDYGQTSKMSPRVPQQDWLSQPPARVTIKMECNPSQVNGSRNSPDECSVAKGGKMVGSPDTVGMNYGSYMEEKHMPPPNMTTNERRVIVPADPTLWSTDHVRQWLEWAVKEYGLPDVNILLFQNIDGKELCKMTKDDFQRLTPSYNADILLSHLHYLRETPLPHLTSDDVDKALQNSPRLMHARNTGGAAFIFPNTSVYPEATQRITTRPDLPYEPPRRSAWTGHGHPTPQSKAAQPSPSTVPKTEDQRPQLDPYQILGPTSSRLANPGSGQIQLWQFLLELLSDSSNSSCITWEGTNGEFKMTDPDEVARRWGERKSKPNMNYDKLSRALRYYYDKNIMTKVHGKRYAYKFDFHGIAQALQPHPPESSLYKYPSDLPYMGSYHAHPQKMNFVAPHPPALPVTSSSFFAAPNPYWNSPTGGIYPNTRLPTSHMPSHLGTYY
Procedure, shortened: as §1

[5] = molecular target: ELF1 (Homo sapiens, UniProt P32519 1-619); details: protein: recombinant; tags: N-terminal GST; dsDNA, one strand shown
Procedure, shortened: as §1

[6] = molecular target: T5, EHF (Homo sapiens, UniProt Q9NZC4 1-300); details: protein: recombinant; tags: N-terminal GST; dsDNA, one strand shown
T5 sequence: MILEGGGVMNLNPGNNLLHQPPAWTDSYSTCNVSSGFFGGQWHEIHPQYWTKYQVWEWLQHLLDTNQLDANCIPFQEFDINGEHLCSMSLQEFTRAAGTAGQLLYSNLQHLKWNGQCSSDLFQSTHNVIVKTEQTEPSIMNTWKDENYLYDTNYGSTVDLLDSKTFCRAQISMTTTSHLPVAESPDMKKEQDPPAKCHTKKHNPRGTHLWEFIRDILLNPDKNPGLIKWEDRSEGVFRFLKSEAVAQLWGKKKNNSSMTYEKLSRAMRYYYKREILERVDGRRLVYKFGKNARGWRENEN
Procedure, shortened: as §1

[7] = molecular target: SPI1 (Homo sapiens, UniProt P17947 1-270); details: protein: recombinant; tags: N-terminal GST; dsDNA, one strand shown
Procedure, shortened: as §1

[8] = molecular target: SPIB (Homo sapiens, UniProt Q01892 1-262); details: protein: recombinant; tags: N-terminal GST; dsDNA, one strand shown
Procedure, shortened: as §1

[9] = molecular target: T6, ELK3 (Homo sapiens, UniProt P41970 1-407); details: protein: recombinant; tags: N-terminal GST; dsDNA, one strand shown
T6 sequence: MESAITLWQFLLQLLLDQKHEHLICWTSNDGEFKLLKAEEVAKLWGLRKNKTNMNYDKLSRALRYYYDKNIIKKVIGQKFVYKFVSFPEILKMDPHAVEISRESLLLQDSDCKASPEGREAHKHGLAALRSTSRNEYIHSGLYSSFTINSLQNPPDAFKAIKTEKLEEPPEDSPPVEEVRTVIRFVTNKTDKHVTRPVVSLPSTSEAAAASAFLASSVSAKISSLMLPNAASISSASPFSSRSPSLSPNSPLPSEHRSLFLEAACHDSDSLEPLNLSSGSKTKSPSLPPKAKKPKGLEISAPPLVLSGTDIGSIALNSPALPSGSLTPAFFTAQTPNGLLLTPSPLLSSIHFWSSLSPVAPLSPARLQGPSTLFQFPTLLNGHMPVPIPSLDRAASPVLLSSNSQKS
Procedure, shortened: as §1

[10] = molecular target: T7, FEV (Homo sapiens, UniProt Q99581 1-238); details: protein: recombinant; tags: N-terminal GST; dsDNA, one strand shown
T7 sequence: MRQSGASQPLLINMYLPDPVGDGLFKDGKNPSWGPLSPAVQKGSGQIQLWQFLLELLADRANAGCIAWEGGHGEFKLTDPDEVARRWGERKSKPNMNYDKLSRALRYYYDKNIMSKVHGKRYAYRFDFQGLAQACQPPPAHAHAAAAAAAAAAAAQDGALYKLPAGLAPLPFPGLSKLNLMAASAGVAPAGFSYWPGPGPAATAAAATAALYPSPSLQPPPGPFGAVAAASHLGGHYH
Procedure, shortened: as §1

[11] = molecular target: ETV5 (Homo sapiens, UniProt P41161 1-510); details: protein: recombinant; tags: N-terminal GST; dsDNA, one strand shown
Procedure, shortened: as §1

[12] = molecular target: HSF1 (Homo sapiens, UniProt Q00613 1-529); details: protein: recombinant; tags: N-terminal GST; chain copies: 3; dsDNA, one strand shown
Procedure, shortened: as §1

[13] = molecular target: T8, SPIC (Homo sapiens, UniProt Q8N5J4 1-248); details: protein: recombinant; tags: N-terminal GST; dsDNA, one strand shown
T8 sequence: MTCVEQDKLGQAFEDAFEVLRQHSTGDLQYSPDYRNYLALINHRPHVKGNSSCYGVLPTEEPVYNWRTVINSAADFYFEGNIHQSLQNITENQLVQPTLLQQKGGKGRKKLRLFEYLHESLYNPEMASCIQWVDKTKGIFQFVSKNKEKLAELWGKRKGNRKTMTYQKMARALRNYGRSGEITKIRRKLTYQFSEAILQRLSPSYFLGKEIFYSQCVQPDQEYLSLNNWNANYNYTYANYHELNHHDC
Procedure, shortened: as §1

[14] = molecular target: ELF4 (Homo sapiens, UniProt Q99607 1-663); details: protein: recombinant; tags: N-terminal GST; dsDNA, one strand shown
Procedure, shortened: as §1

[15] = molecular target: T9, ELK4 (Homo sapiens, UniProt P28324-2 1-405); details: protein: recombinant; tags: N-terminal GST; dsDNA, one strand shown
T9 sequence: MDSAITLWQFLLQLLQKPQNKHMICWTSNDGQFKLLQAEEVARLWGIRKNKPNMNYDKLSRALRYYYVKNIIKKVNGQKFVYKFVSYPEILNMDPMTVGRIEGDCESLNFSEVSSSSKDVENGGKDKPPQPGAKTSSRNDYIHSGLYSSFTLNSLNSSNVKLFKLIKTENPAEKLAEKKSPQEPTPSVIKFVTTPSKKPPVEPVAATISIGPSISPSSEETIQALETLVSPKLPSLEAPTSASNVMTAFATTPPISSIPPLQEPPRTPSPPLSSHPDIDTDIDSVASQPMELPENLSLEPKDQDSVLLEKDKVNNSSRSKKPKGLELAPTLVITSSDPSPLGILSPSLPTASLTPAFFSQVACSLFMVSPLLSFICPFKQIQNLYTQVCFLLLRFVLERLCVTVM
Procedure, shortened: as §1

[16] = molecular target: T10, ETV2 (Homo sapiens, UniProt O00321 1-342); details: protein: recombinant; tags: N-terminal GST; dsDNA, one strand shown
T10 sequence: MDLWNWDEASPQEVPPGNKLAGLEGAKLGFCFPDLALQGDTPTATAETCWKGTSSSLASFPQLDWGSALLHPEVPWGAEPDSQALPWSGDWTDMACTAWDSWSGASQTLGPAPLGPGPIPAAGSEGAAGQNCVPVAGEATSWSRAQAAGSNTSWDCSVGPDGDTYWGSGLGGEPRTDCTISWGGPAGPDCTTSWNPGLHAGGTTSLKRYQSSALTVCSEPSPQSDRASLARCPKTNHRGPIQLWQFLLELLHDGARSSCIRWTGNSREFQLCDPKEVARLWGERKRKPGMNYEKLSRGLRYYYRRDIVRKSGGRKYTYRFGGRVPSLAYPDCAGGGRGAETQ
Procedure, shortened: as §1

[17] = molecular target: T11, ELF3 (Homo sapiens, UniProt P78545 1-371); details: protein: recombinant; tags: N-terminal GST; dsDNA, one strand shown
T11 sequence: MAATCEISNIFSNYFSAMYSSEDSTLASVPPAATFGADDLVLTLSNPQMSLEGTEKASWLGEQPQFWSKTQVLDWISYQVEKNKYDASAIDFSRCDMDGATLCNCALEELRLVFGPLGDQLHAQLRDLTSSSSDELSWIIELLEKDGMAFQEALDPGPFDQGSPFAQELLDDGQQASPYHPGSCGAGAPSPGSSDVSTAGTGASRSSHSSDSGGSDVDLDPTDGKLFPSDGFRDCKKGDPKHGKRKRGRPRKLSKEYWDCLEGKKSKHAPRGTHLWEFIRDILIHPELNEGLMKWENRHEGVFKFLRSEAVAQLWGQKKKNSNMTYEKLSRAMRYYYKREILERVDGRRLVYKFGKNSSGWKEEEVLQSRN
Procedure, shortened: as §1

[18] = molecular target: CRX (Homo sapiens, UniProt O43186 1-299); details: protein: recombinant; tags: N-terminal GST; dsDNA, one strand shown
Procedure, shortened: as §1

[19] = molecular target: ETV1 (Homo sapiens, UniProt P50549 1-477); details: protein: recombinant; tags: N-terminal GST; dsDNA, one strand shown
Procedure, shortened: as §1

Chain of ELF1 (P32519 whole entry): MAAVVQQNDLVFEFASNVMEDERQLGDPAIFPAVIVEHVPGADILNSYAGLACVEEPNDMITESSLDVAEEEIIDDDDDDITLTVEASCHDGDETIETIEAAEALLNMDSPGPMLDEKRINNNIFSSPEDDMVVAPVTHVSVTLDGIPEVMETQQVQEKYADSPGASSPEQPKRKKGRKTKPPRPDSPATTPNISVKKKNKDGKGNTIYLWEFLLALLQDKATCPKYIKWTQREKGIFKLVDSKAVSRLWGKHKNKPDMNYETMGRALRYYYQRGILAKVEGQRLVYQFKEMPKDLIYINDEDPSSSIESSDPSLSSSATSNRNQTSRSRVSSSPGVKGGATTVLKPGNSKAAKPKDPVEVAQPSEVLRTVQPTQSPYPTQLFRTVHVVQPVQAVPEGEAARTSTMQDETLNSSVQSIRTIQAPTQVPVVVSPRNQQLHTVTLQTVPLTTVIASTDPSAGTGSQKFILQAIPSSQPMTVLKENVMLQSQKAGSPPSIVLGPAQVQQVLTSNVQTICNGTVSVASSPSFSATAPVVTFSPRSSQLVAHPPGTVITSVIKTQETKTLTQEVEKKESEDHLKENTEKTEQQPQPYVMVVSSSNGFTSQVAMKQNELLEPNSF
Chain of SPIB (Q01892 whole entry): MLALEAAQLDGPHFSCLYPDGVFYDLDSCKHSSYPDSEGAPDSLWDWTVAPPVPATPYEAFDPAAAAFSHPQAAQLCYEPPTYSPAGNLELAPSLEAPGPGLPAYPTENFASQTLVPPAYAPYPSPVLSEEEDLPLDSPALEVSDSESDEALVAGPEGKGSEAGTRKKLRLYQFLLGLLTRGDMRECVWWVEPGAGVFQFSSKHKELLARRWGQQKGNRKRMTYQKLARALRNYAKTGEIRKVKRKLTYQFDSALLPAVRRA
Chain of ETV5 (P41161 whole entry): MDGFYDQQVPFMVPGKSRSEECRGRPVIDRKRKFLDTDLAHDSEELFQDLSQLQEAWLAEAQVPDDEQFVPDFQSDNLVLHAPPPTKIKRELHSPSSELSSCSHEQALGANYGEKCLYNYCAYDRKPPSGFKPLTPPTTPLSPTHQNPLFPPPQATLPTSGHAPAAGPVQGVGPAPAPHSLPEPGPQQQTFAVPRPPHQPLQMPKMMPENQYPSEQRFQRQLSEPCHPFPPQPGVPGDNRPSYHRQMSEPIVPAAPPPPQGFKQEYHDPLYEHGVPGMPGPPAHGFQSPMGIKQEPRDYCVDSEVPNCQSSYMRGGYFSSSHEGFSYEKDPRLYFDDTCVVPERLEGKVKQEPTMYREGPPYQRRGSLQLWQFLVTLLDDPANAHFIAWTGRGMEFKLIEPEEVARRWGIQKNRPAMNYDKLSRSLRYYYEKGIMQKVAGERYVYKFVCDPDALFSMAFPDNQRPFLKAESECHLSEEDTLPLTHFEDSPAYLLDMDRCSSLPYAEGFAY
Chain of ETV1 (P50549 whole entry): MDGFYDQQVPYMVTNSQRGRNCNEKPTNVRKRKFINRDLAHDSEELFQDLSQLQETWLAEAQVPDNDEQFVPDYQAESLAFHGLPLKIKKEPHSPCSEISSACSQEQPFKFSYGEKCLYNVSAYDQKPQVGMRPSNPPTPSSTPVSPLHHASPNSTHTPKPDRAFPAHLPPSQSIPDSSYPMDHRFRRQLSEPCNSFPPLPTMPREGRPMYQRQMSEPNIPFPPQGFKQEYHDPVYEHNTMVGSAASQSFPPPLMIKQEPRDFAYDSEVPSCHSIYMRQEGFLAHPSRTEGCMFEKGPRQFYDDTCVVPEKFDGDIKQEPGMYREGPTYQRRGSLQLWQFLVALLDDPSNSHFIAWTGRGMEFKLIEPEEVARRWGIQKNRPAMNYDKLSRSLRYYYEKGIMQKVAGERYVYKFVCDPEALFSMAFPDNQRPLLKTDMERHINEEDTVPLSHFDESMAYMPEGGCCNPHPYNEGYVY
Chain of CRX (O43186 whole entry): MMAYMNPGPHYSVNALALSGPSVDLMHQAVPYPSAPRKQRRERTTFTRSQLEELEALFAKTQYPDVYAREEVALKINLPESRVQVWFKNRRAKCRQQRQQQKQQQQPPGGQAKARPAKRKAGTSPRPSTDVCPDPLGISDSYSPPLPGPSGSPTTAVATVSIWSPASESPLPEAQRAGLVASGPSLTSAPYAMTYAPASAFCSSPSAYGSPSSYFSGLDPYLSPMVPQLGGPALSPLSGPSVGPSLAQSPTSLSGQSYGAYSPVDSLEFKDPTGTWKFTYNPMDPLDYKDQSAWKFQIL
Chain of HSF1 (Q00613 whole entry): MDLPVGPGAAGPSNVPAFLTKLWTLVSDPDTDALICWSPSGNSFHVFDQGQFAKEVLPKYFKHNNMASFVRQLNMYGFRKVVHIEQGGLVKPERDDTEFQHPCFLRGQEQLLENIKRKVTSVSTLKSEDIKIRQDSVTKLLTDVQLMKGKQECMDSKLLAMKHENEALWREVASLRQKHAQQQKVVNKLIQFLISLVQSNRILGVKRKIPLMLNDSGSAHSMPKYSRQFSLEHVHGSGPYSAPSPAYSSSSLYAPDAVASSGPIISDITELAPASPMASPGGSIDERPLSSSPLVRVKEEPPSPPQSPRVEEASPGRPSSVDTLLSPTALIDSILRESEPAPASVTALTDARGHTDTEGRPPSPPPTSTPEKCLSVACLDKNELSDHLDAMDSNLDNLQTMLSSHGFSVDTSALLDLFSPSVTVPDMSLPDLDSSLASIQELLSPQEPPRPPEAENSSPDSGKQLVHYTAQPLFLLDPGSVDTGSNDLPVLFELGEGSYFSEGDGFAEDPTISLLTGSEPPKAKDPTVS
Chain of ELF4 (Q99607 whole entry): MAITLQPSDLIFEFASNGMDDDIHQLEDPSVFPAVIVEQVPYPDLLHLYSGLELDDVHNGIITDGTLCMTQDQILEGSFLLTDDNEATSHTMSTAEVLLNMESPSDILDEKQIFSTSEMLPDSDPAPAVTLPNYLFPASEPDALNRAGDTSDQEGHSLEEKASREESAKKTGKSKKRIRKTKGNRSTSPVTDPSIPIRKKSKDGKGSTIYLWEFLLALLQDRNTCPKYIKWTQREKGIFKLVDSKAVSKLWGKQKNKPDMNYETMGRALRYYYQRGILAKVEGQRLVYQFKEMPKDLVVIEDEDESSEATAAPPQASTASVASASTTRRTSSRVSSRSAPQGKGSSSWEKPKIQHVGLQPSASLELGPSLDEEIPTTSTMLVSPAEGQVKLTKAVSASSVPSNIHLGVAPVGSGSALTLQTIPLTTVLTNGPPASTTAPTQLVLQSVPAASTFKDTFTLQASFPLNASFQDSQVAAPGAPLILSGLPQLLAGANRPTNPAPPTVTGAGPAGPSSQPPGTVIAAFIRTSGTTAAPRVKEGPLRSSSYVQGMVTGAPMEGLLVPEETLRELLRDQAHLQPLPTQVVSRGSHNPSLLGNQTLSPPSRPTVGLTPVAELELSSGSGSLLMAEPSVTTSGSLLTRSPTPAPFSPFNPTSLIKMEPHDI

With CCTTAG the binding signal [1] was 1.3 fold enrichment (6-mer frequency, TF over GST control), the binding signal [2] was 1.3 fold enrichment (6-mer frequency, TF over GST control) and the binding signal [3] was 1.18 fold enrichment (6-mer frequency, TF over GST control). For the same sequence, the binding signal [4] was 1.24 fold enrichment (6-mer frequency, TF over GST control), the binding signal [5] was 1.27 fold enrichment (6-mer frequency, TF over GST control) and the binding signal [6] was 1.3 fold enrichment (6-mer frequency, TF over GST control). The binding signal [7] was 1.21 fold enrichment (6-mer frequency, TF over GST control), the binding signal [8] was 1.34 fold enrichment (6-mer frequency, TF over GST control) and the binding signal [9] was 1.23 fold enrichment (6-mer frequency, TF over GST control). For the same sequence, the binding signal [10] was 1.28 fold enrichment (6-mer frequency, TF over GST control), the binding signal [11] was 1.18 fold enrichment (6-mer frequency, TF over GST control) and the binding signal [12] was 1.2 fold enrichment (6-mer frequency, TF over GST control). For the same sequence, the binding signal [13] was 1.36 fold enrichment (6-mer frequency, TF over GST control), the binding signal [14] was 1.34 fold enrichment (6-mer frequency, TF over GST control) and the binding signal [15] was 1.34 fold enrichment (6-mer frequency, TF over GST control). The binding signal [16] was 1.32 fold enrichment (6-mer frequency, TF over GST control), the binding signal [17] was 1.05 fold enrichment (6-mer frequency, TF over GST control) and the binding signal [18] was 1.28 fold enrichment (6-mer frequency, TF over GST control). For the same sequence, the binding signal [19] was 1.22 fold enrichment (6-mer frequency, TF over GST control).
